Compound activity deposited in PubChem BioAssay by several laboratories.
A selection: hits, their analogues and other compounds. The true share with any hit is near 2.2%.
IEC-6 tox = IEC-6 cytotoxicity, counter-screen for KLF5 inhibitors. luminescence viability. inhibition, % at 5 µM. 0.78% of 290,000 active;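 also: 0% = plate median of test compound wells and 100% = cytotoxic reference compound wells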
aSyn 5UTR inh = 5' untranslated region of α-synuclein, MLPCN primary screen; inhibition, % (tested at 7.5 µM); 0.82% of 300,000 active; alpha-synuclein 5'UTR reporter, inhibitor activity; in the data active = inhibition above about 60%; inconclusive = no clear call, values can overlap the other calls;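 also: H4 neuroglioblastoma cells stably carrying SNCA 5'UTR luciferase fusion; 0% = DMSO wells and 100% = positive control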
Ba/F3 V617F tox = lowers viability of Ba/F3 cells expressing EpoR and JAK2V617F; ATP luminescence; inhibition, % at 5.6 µM; 1.1% of 220,000 active; AID 1446;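 active = inhibition above the campaign mean plus 3 SD over all tested compounds, cut at about 24% in these data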;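 also: cytokine-independent growth of Ba/F3 cells driven by EpoR plus mutant JAK2; 0% = DMSO-treated cells and 100% = JAK inhibitor I control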
BaF3 tox = parental Ba/F3 viability inhibition as JAK2V617F counter-screen; CellTiter-Glo ATP luminescence; 1.1% of 220,000 active; inhibition, % at 5.6 µM;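 active = inhibition above a per-campaign cutoff, the mean inhibition of all tested compounds plus 3 SD, cut at about 27% in these data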;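 also: 0% = DMSO wells and 100% = JAK Inhibitor I control wells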
APP transl inh = APP translation inhibition; 0.82% of 190,000 active; SH-SY5Y APP 5'UTR-luciferase reporter, luminescence; AID 1285; inhibition, % at 2 µM;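 active = inhibition above a set limit, derived from the sample mean plus 3 SD, cut at about 45% in these data; inconclusive = one replicate passes the limit while the other fails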
KLF5 inhibitor = suppresses KLF5 promoter-driven expression. DLD-1 KLF5 promoter-luciferase reporter, luminescence. inhibition, % at 5 µM. 0.23% of 290,000 active;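 active = inhibition above a per-plate limit of that plate's mean compound inhibition plus 3 SD, cut at about 60% in these data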;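 also: 0% = DMSO wells and 100% = LY294002 at 200 µM; higher means less KLF5 promoter-driven luciferase light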
IEC-6 tox confirm = confirmation of cytotoxic compounds in rat IEC-6 intestinal epithelial cells | IEC-6 rat intestinal epithelial viability, luminescence | inhibition, % at 5 µM | shares compounds with IEC-6 tox | 63% of 1,900 active;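 also: 0% = vehicle and 100% = reference cytotoxic drug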
Numbers without * were called inactive. Rule as the data show it, unless noted: active = inhibition above about 22%; inactive = the rest.

What do the screens show for `Nc1cc(Cl)c2nonc2c1[N+](=O)[O-]`?
IEC-6 tox: 69*; Ba/F3 V617F tox: 47*; BaF3 tox: 2; APP transl inh: 96*; KLF5 inhibitor: 14; IEC-6 tox confirm: 30*

How did CN1C(=O)N(C)C(=O)C2(Cc3cc(NC(=O)c4ccc(F)cc4)ccc3N3CCCC32)C1=O (configuration not stated) do in these assays?
IEC-6 tox: -1; aSyn 5UTR inh: -3; KLF5 inhibitor: -24

How did O=C(Cc1ccccc1)OCC(=O)c1ccccc1 do in these assays?
IEC-6 tox: -4; aSyn 5UTR inh: -6; KLF5 inhibitor: -10

What do the screens show for `COc1ccccc1-n1c(O)c(/C=N/NC(=S)Nc2ccccc2)c(=O)[nH]c1=S`?
IEC-6 tox: 5; aSyn 5UTR inh: 1; Ba/F3 V617F tox: -2; BaF3 tox: 0; KLF5 inhibitor: -12

How did CC[C@@]1(O)C(=O)OCc2c1cc1n(c2=O)Cc2cc3c(NC(=O)CN)cccc3nc2-1 do in these assays?
IEC-6 tox: 41*; aSyn 5UTR inh: 71*; Ba/F3 V617F tox: 94*; BaF3 tox: 79*; KLF5 inhibitor: 20; IEC-6 tox confirm: 26*

What do the screens show for `CCOC(=O)c1c(C)n(Cc2ccccc2)c2ccc(OCC(O)CNC(C)(C)C)cc12` (configuration not stated)?
IEC-6 tox: -2; aSyn 5UTR inh: 5; KLF5 inhibitor: -2

What do the screens show for `O=C1CN=C(c2ccc[nH]2)c2cc(Cl)ccc2N1`?
IEC-6 tox: 31*; aSyn 5UTR inh: 11; Ba/F3 V617F tox: 54*; BaF3 tox: 37*; KLF5 inhibitor: 4; IEC-6 tox confirm: 22

Results for COc1cc2c(cc1OC)[C@@H]1C(=O)c3ccc4c(c3O[C@@H]1CO2)C[C@H](C(C)C)O4 ?
IEC-6 tox: 35*; aSyn 5UTR inh: 21; Ba/F3 V617F tox: 71*; BaF3 tox: 65*; KLF5 inhibitor: 28; IEC-6 tox confirm: 25*

Results for Cn1c(O)c(C=NC2CCCCCC2)c(=O)[nH]c1=S ?
IEC-6 tox: -2; aSyn 5UTR inh: -59; Ba/F3 V617F tox: 1; BaF3 tox: 4; APP transl inh: 11; KLF5 inhibitor: -12

How did O=[N+]([O-])c1ccc(C2C3C(c4ccccc4)=NC4(CCCC4)N32)cc1 (configuration not stated) do in these assays?
IEC-6 tox: 7; aSyn 5UTR inh: 4; Ba/F3 V617F tox: 1; BaF3 tox: 4; APP transl inh: -4; KLF5 inhibitor: 3

What do the screens show for `C/C1=C\[C@@H](C)C/C=C/[C@H]2[C@@H]3O[C@]3(C)[C@@H](C)[C@H]3[C@H](Cc4c[nH]c5ccccc45)NC(=O)[C@]32C(=O)/C=C/C(=O)[C@@H]1O`?
IEC-6 tox: 91*; aSyn 5UTR inh: 81*; Ba/F3 V617F tox: 65*; BaF3 tox: 63*; APP transl inh: 84*; KLF5 inhibitor: -7; IEC-6 tox confirm: 66*

How did COc1ccc(CNCCc2c[nH]c3ccccc23)c(OC)c1C do in these assays?
IEC-6 tox: 14; aSyn 5UTR inh: 48; KLF5 inhibitor: -15

How did COC(=O)C1=C(c2cccc(OC)c2OC)C[C@@H]2CC[C@H]1N2C(=O)NCc1ccco1 do in these assays?
aSyn 5UTR inh: -1

How did CC[n+]1c(/C=C/C=C/c2ccc(N(C)C)cc2)sc2ccccc21 do in these assays?
IEC-6 tox: 37*; aSyn 5UTR inh: inconclusive; Ba/F3 V617F tox: 99*; BaF3 tox: 92*; KLF5 inhibitor: 23; IEC-6 tox confirm: 58*

What do the screens show for `COC(=O)C(Cc1ccc(N(CCCl)CCCl)cc1)N=Cc1ccccc1O` (configuration not stated)?
IEC-6 tox: 90*; aSyn 5UTR inh: 27; KLF5 inhibitor: -12; IEC-6 tox confirm: 78*

What do the screens show for `O=C(Nc1ccc(Cl)cc1)Nc1nccs1`?
IEC-6 tox: 68*; aSyn 5UTR inh: -47; Ba/F3 V617F tox: 85*; BaF3 tox: 79*; APP transl inh: 60*; KLF5 inhibitor: 24; IEC-6 tox confirm: 60*

How did Cc1cc(=O)oc2c(C)c(OCC(=O)N3CCN(Cc4ccccc4)CC3)ccc12 do in these assays?
IEC-6 tox: -1; aSyn 5UTR inh: 33; KLF5 inhibitor: -20

Results for COc1cc(C)c(CNCCc2c[nH]c3ccccc23)cc1C ?
IEC-6 tox: 24*; aSyn 5UTR inh: 48; KLF5 inhibitor: -4; IEC-6 tox confirm: 0
